MCF10A rerep = induces DNA re-replication in MCF 10a normal breast cells; MCF 10A DNA re-replication, Hoechst nuclear intensity, 48 h; AID 624296; 350,000 compounds, 2.9% hits; Potency, µM (titrated, usually from 46.1 µM), for the others: at the highest dose activity, positive = re-replication, usual class: activators; note: % of control where 0% means no effect; nearly all actives have a fitted effect of over 50% in size
12-LOX inh = inhibitors of human 12S-lipoxygenase ALOX12; Potency, µM (highest dose often 108 µM), for the others: top-dose activity change, negative = inhibition, actives largely listed as inhibitors; AID 1671190; purified 12hLO, xylenol orange hydroperoxide absorbance; 580,000 compounds, 1.1% hits; note: % is set by controls: 0 for no effect and ±100 for the full control effect
Target sequence (P18054 whole entry, looked up): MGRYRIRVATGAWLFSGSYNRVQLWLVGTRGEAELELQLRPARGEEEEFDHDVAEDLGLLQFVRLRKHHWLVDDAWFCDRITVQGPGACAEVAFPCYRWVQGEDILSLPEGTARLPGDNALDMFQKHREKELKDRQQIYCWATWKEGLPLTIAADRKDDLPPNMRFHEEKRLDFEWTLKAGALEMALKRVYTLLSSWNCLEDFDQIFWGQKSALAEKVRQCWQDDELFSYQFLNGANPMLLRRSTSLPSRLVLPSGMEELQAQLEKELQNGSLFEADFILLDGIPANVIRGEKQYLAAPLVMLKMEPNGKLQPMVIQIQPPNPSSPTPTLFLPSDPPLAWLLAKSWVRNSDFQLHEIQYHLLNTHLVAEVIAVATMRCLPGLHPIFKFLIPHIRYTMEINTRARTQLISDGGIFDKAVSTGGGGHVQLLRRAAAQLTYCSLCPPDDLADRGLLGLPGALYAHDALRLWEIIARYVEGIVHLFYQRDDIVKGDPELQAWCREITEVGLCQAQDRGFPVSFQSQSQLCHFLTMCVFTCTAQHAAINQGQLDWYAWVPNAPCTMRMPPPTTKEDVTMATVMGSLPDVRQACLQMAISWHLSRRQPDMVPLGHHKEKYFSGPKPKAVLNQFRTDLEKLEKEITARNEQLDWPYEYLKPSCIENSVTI
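Purified human 12hLO (150 nM final) in 25 mM Hepes, 0.01% Triton X-100, pH 7.0 was preincubated 15 min at room temperature with compound. Then 40 uM arachidonic acid was added, 30 min. Hydroperoxide was read by Fe-XO absorbance ratio 573/405 nm.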
KB-V1 cytotox = KB-V1 MDR subline cytotoxicity; KB-V1 MDR cells viability, CellTiter-Glo, 72 h; Potency, µM (doses to about 46.1 µM), hits mostly cytotoxic; 400,000 compounds, 3.4% hits; note: % is set by controls: 0 for no effect and ±100 for the full control effect; nearly all actives have a fitted effect of over 60% in size
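In this primary screen, KB-V1 cells overexpressing P-gp are incubated with library compounds (lowest to highest concentration) for 72 h at 37 degrees C before a luminescent ATP viability read.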
SW480 rereplic = induces DNA re-replication in SW480 colon adenocarcinoma cells; SW480 DNA re-replication, Hoechst DNA content imaging, 48 h; Potency, µM (doses to about 46.1 µM), for inactives: top-dose re-replication activation, usual class: activators; 340,000 compounds, 1.8% hits; AID 624297; note: % of control where 0% means no effect; nearly all actives have a fitted effect of over 55% in size
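Image-based DNA-content assay: after two days of treatment, nuclei were labelled with the DNA dye Hoechst and imaged, and hits were compounds raising the count of nuclei showing high fluorescence intensity.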
PINK1 expr mod = changes PINK1 expression | 410,000 compounds, 0.2% hits | PINK1 immunofluorescence, high-content cytometry, 24 h | Potency, µM (top dose mostly 76.6 µM), without a hit: at the top dose activation (PINK1 increase), most hits filed as activators; active = well fitted activation curve with a large enough effect; inconclusive = small, poorly fitted or top-dose-only effect; cell line not stated here; note: % of control where 0% means no effect; nearly all actives have a fitted effect of over 65% in size
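PINK1 protein level read as immunofluorescence by microplate cytometer in a fixed, stained stable cell line after 24 h exposure to five compound concentrations, with CCCP as control.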
KB-3-1 tox = KB-3-1 parental cell cytotoxicity | KB-3-1 viability, CellTiter-Glo ATP luminescence, 72 h | Potency, µM (doses to about 46.1 µM), most hits filed as cytotoxic | 400,000 compounds, 1.4% hits | AID 1347075; note: % is set by controls: 0 for no effect and ±100 for the full control effect; nearly all actives have a fitted effect of over 60% in size
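Screening of KB-3-1 cells (DMEM, 10% FBS, phenol-red free) ran from lowest to highest compound concentration; after 72 h at 37 °C viability was read luminescently and curves fitted.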
Starred values were filed as active, the others as inactive; i = inactive; ? = inconclusive; · = not tested or not shown; [ ] = another dose, or the depositor's remark. This is a sample that favours compounds with a hit; in the whole collection about 5.8% have one here. Unless noted, calls come from the whole dose curve; as a rule, active = well fitted curve in the direction sought with a large enough effect; inconclusive = small, poorly fitted or top-dose-only effect, or another doubt; inactive = no such curve, though single readings can be large; an effect the other way counts as inactive or inconclusive. Potency is the fitted concentration of half-maximal effect.

SMILES | MCF10A rerep | 12-LOX inh | KB-V1 cytotox | SW480 rereplic | PINK1 expr mod | KB-3-1 tox
Cc1cnc(C(=O)NCc2sccc2C)cn1 | · | 4% | · | · | · | ·
Cc1ccc(-c2cnc(CCC(=O)Nc3cccc(Cl)c3)o2)cc1C | · | 5% | · | · | · | ·
CCc1nc(SCC(=O)NC2CCCC2)c2oc3ccccc3c2n1 | 4% | -2% | ? | 0% | 1% | i
FC(F)(F)c1cc(-c2ccco2)nc(N2CCN(Cc3ccccc3)CC2)n1 | 13µM* | ? | i | 3% | 12%[38.3 µM] | i
COc1ccc2c(c1)cc(C(=O)NCCC(=O)Nc1ccc3c(c1)OCCO3)n2C | · | 0% | · | · | · | ·
COc1ccc(-c2cc(C(F)F)nc(-n3nc(C)cc3C)n2)cc1 | 15% | -13% | 23µM* | -6% | -1% | i
Fc1ccc(N/N=C/C=C/c2ccccc2)c(F)c1 | -8% | 40µM* | i | -6% | 15% | i
CCOc1cc(/C=C/C(=O)c2ccc(C)cc2)ccc1OCC(=O)N(C)C | 23µM* | -22% | 15µM* | ? | -2% | ?
Cc1ccc(NC(=S)c2nc3ccccc3[nH]2)c(C)c1 | ? | -20% | ? | 1% | 17% | 21µM*
COc1ccc(Nc2nc3ccccc3n3nnnc23)cc1 | 9% | 12% | 5.8µM* | 3% | 6%[38.3 µM] | i
CC(Nc1ccc([N+](=O)[O-])cn1)c1ccc(C(F)(F)F)cc1 (centres undefined) | · | -27% | · | · | · | ·
CCN1CCCc2cc(CN(CCN3CCOCC3)C(=O)Nc3ccc(C)c(C)c3)ccc21 | ? | -10% | 21µM* | 4% | 4% | i
COc1ccc(C23CC4CC(C2)CC(c2ccc(OC)c(C(=O)NC(C)C)c2)(C4)C3)cc1C(=O)NC(C)C | · | 19% | · | · | · | ·
COc1cc(/C=C2\NC(=O)NC2=O)c(Br)cc1OCc1ccccc1F | · | 2% | · | · | · | ·
COc1ccc(OC)c(NC(=O)CN2c3cccc4cccc(c34)S2(=O)=O)c1 | 7% | -7% | 5.2µM* | 0% | -1% | i
CC(C)CC1=NN2C(=N)/C(=C\c3coc4ccccc4c3=O)C(=O)N=C2S1 | 8% | ? | i | -6% | 7% | i
c1cn2c(Nc3ccc4c(c3)OCCO4)c(-c3ccc(N4CCOCC4)cc3)nc2cn1 | 1% | 0% | i | 5% | -2% | i
CCCn1c(=O)[nH]c(=O)c2c1nc(-c1ccc(O)cc1)n2CCOC | · | -75% | · | · | · | ·
Cc1nc(-c2ccccc2)sc1C(=O)/C=C/c1ccc(Cl)cc1 | 4.1µM* | 0% | ? | 2% | -3% | ?
O=C(C1CCC1)N1CCC(N2CC(OCC3CC3)C23CCOCC3)CC1 (centres undefined) | · | 16% | · | · | · | ·
COC(=O)C(NC=O)C(O)(C#Cc1ccccc1)C(F)(F)F (centres undefined) | · | -25% | · | · | · | ·
O=C(O)C(c1c[nH]c2ccc(Cl)cc12)N1CCc2ccccc2C1 (centres undefined) | · | -5% | · | · | · | ·
Cc1cc(C)c(NC(=O)CSc2nc3ccc(NC(=O)CSc4nnnn4Cc4ccccc4)cc3s2)c(C)c1 | 19% | 0% | 6.5µM* | -3% | 6%[38.3 µM] | i
NC(=S)N/N=C1\CCSc2ccc(Cl)cc21 | -2% | 0% | ? | 18µM* | 1% | i
Clc1cccc(CNCCOc2ccccn2)c1 | · | -42% | · | · | · | ·
SMILES | MCF10A rerep | 12-LOX inh | KB-V1 cytotox | SW480 rereplic | PINK1 expr mod | KB-3-1 tox
Brc1ccc(OCc2ccccc2)c(CNCc2ccncc2)c1 | ? | ? | 16µM* | ? | -1%[38.3 µM] | ?
O=C(c1ccc2c(c1)OCO2)N1CCN(c2cccc(C(F)(F)F)c2)CC1 | 12µM* | -8% | 16µM* | ? | 7% | 13µM*
COc1cccc(CCC(=O)N2CCC(c3n[nH]c(=O)n3-c3ccccc3)CC2)c1 | · | -16% | · | · | · | ·
Cc1ccc(NC(=O)C2CCN(C(=O)c3ncn4c3COC(c3ccc(F)cc3)C4)CC2)c(Cl)c1 (centres undefined) | · | 40% | · | · | · | ·
OCCN1CCN(c2ncnc3ccc(Br)cc23)CC1 | ? | 0% | ? | -4% | 1% | i
Cc1cc2nc3c(=O)n(C4CCCCC4)c(=O)[nH]c3nc2cc1N | ? | -17% | i | ? | 14µM* | i
Cc1nc2c(cnn2-c2ccccc2Cl)c(=O)n1-c1ccc(N2CCC(C)CC2)cc1 | 4% | 98% | 6.5µM* | -1% | -2% | 16µM*
Cc1ccc(NC(=O)CN(c2ccccc2F)S(=O)(=O)c2ccccc2)c(C)c1 | · | 14% | · | · | · | ·
COCCCN1C(=O)C(O)=C(C(C)=O)C1c1cccc(F)c1 (centres undefined) | -3% | 7.9µM* | ? | -3% | 3% | i
N#C/C(=C(/O)c1ccc(F)cc1)c1nc2ccccc2s1 | ? | -3% | ? | -1% | 16µM* | 8.2µM*
COc1ccc(NC(=O)COC(=O)c2c3c(nc4ccccc24)CCCC3)cc1Cl | ? | 18% | 16µM* | -7%[9.22 µM] | 1% | i
CN(C)CCNc1nc2c(c(=O)n(C)c(=O)n2C)n1Cc1ccc(Cl)cc1 | · | 6% | · | · | · | ·
Clc1ccc(-c2nc(N3CCCCC3)nc3ccccc23)cc1 | 7.9µM* | ? | i | 13µM* | 2% | i
Cc1nc(/N=C(\N)NC(=O)c2ccccc2N)nc2ccccc12 | · | 9% | · | · | · | ·
OC(C#CCN1CCCCC1)(c1ccccc1)c1ccccc1 | ? | 3% | i | ? | 1% | i
CCCNC(=O)c1c(N)n(-c2cc(OC)cc(OC)c2)c2nc3ccccc3nc12 | 16µM* | 0% | i | 9.2µM* | 0% | i
COc1ccc(C(CNC(=O)c2cccc(S(=O)(=O)N3CCCc4ccccc43)c2)N(C)C)cc1 (centres undefined) | 17% | -15% | 2.3µM* | ? | 2% | ?
COc1ccc(C(=O)c2sc3nc(-c4ccccc4)ccc3c2N)cc1 | 3.7µM* | · | i | 21µM* | 5% | ?
O=C(O)C1(c2ccccc2)CCN(S(=O)(=O)c2ccccc2)CC1 | 4% | 28% | i | -3% | 2% | i
CC(C)NC(=O)C(=O)Nc1cccc(C(=O)c2nccn2C)c1 | · | 22% | · | · | · | ·
CCCN(CC1CCOC1)C(=O)Nc1ccc2c(c1)OCCO2 (centres undefined) | · | 38% | · | · | · | ·
CC1=CC(C)(C)Nc2ccc(OS(=O)(=O)c3ccc(C)cc3)cc21 | ? | -28% | 15µM* | -6% | 0%[38.3 µM] | i
O=C(Cc1ccccc1)Nc1c(C(=O)N2CCN(c3ccc(F)cc3)CC2)oc2ccccc12 | · | -29% | 12µM* | · | -5% | i
C=CCn1c(N2CCN(c3ccccc3)CC2)nc2c1c(=O)[nH]c(=O)n2C | · | 9% | · | · | · | ·
O=C(Cn1ncc(Cl)c(Cl)c1=O)N1CCc2ccccc21 | 10µM* | 0% | ? | -2% | -3% | ?
CCC(=O)N1CCc2cc(S(=O)(=O)NC(Cc3ccccc3)C(=O)O)ccc21 (centres undefined) | -3% | -15% | i | -7% | 2% | i

Screening data (PubChem)
